Assay in all cases: NCI-60 one-dose screen, 48 h (100 = growth as untreated, 0 = no growth, -100 = all killed)
Holding throughout (conditions): 10 µM unless noted

Assay [1] relates to SK-MEL-2 melanoma.
The subject of assay [2] is EKVX NSCLC.
Assay [3] deals with SN12C renal.
For assay [4], the system named is UO-31 renal.
The test system of assay [5] is TK-10 renal.
The subject of assay [6] is ACHN renal.
Assay [7] concerns CAKI-1 renal.
In assay [8] the test system is A498 renal.
Assay [9] relates to CCRF-CEM leukemia.
Assay [10] relates to MOLT-4 leukemia.
For assay [11], the system named is SR leukemia.
The test system of assay [12] is OVCAR-8 ovarian.
Assay [13] concerns OVCAR-5 ovarian.
In assay [14] the test system is OVCAR-4 ovarian.
The subject of assay [15] is SK-OV-3 ovarian.
For assay [16], the system named is IGROV1 ovarian.
Assay [17] relates to OVCAR-3 ovarian.
The test system of assay [18] is HS 578T breast.
The test system of assay [19] is NCI/ADR-RES ovarian.
Assay [20] deals with RPMI-8226 leukemia.

Here are results for eight compounds from PubChem BioAssay (NCI).

About 83,000 compounds went through this panel and 20% of them were active in at least one assay; those are over-represented in the sample as a whole.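 Single-concentration screen, 48 h exposure, 96-well plates. Endpoint: percent growth. Below 10 = active.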 A number with no mark means an inactive call. Active and inactive are the calls of the source.

Consider `CCOC(=O)c1cnc2ccc(Br)cc2c1Nc1cccc(S(=O)(=O)NC)c1`, for which the growth is 111% in [1]; 96.2% in [2]; 103% in assay [3]; 80.4% in assay [4]; 114% in [5]; 98.3% in assay [6]. Besides, the growth in assay [7] was 87.4%; in [8], 77.7%; in assay [9], 105%; in assay [10], 115%; in assay [11] it was 124%; in assay [12], 101%. Further, the growth is 100% in assay [13]; 82.4% in [14]; 96.2% in assay [15]; 89.5% in [16]; 104% in assay [17]; 95.8% in [18]. In addition, the growth in [19] is 80.4%.
`O=C(Nc1ccc(Nc2cc(Nc3ccccc3)ncn2)cc1)Nc1cc(C(F)(F)F)ccc1F`: the growth was 82.8% in [1]; 80.5% in assay [2]; 78.5% in assay [3]; 65.6% in [4]; 89.5% in assay [5]; 66.9% in [6]. The growth in assay [7] was 74.4%; in [8], 75.3%; in [9], 71.7%; in [10], 63.6%; in [11], 42%; in assay [20] it was 65.1%. Also, the growth was 78.1% in [13]; 71.2% in assay [14]; 101% in assay [15]; 90.3% in [16]; 88.5% in assay [17]; 78.9% in assay [18].
As to `CC(C)(C)n1cc(-c2ccnc(NCCCNS(=O)(=O)c3cccc4ccccc34)c2)c(-c2cccc(O)c2)n1`, the growth in assay [1] was 30.1%; in assay [2], 42.3%; in assay [3], 36.7%; in assay [4], 44.8%; in [5], 74.8%; in [6], 36.7%. The growth was 40.4% in [7]; 48% in assay [8]; 22.1% in assay [9]; 7.2% (active) in [10]; -1.59% (active) in assay [11]; -34.8% (active) in [20]. The growth in assay [13] was 48.4%; in assay [14], 36.5%; in assay [15], 71.4%; in [16], 41.7%; in [18], 36.6%; in assay [19], 36.5%.
Consider `O=C1c2c[n+](Cc3ccccc3)ccc2-c2nc3ccccc3c3ccnc1c23`, for which the growth is -53.6% (active) in assay [1]; -1.66% (active) in [2]; -74.2% (active) in assay [3]; -21.8% (active) in [4]; -20.2% (active) in assay [5]; -13% (active) in assay [6]. Also, the growth in [7] was 13.8%; in assay [8], -56.1% (active); in assay [9], -13.1% (active); in assay [10], -17.2% (active); in assay [11], -8.84% (active); in assay [20], -25.2% (active). Also, the growth in assay [13] is -11% (active); in [14], -38.7% (active); in assay [15] it was -13% (active); in assay [16], -46.1% (active); in assay [17], -66.8% (active); in assay [18], -18.8% (active). Besides, the growth in assay [19] was 75.9%.
Consider `O=c1cc(-c2ccccc2)[nH]c2ccccc12`, for which the growth in assay [1] was 55.8%; in assay [2], 50.5%; in assay [3] it was 91.6%; in assay [4], 46.6%; in [5], 11.4%; in assay [6], 48.8%. In addition, the growth in [7] is 47.4%; in assay [8], 47.6%; in assay [9], 15.2%; in assay [10], 32%; in [11] it was 22.8%; in assay [20] it was 22.4%. Besides, the growth was 50.6% in assay [13]; 64.5% in [14]; 37.5% in assay [15]; -7.72% (active) in assay [16]; -37.8% (active) in assay [17]; 25.9% in assay [18]. The growth in [19] was -2.1% (active).
Take `ClC1=C2NC=NC2n2c(nnc2-c2ccc(Cl)cc2)N1` (centres undefined): the growth in assay [1] was 95.8%; in [2] it was 105%; in assay [3] it was 94.5%; in assay [4], 92%; in assay [5], 122%; in assay [6], 109%. For the same compound, the growth in assay [7] was 98.8%; in assay [8], 73.1%; in [9], 99.9%; in assay [10], 99.6%; in assay [11], 91.9%; in assay [20] it was 89.2%. In addition, the growth in assay [13] was 110%; in [14], 116%; in assay [15], 105%; in assay [16] it was 119%; in assay [17], 120%; in assay [18] it was 112%. The growth in assay [19] is 108%.
Regarding `C=C1CC[C@@H]2[C@](C)(COC(C)=O)[C@H](OC(C)=O)CC[C@@]2(C)[C@@H]1CC(Nc1ccc(S(=O)(=O)Nc2ccc(Cl)nn2)cc1)C1=CCOC1=O` (some centres undefined), the growth in assay [1] is 58.3%; in [2], 87.3%; in assay [3], -27.6% (active); in assay [4], 18.4%; in [5], 69.8%; in [6] it was 16.1%. Further, the growth in assay [7] is 31.8%; in assay [8], 89%; in assay [9], -10.3% (active); in assay [10], 0.401% (active); in assay [11], -5.26% (active); in assay [20], -19.2% (active). Also, the growth in assay [13] is 44.6%; in assay [14] it was 30.8%; in assay [15], 86.1%; in [16], 43.3%; in assay [17] it was -56.1% (active); in assay [18], 75.6%. In assay [19], the growth is 16.7%.
Take `CCN(CC)CC(C)Nc1ccc([N+](=O)[O-])c2sc3ccccc3c(=O)c12` (centres undefined): the growth in assay [1] was 26.8%; in assay [2], 34.5%; in [3] it was 37.2%; in assay [4] it was 0.595% (active); in assay [5], 49.5%; in assay [6] it was 7.58% (active). Further, the growth in assay [7] is 18.1%; in assay [8], 29.8%; in assay [9], 15.2%; in [10], -24% (active); in assay [11], -32.3% (active); in assay [20] it was -29.7% (active). The growth in assay [13] is 53.9%; in assay [14] it was 32.9%; in assay [16], 22.3%; in assay [17], 36.6%; in assay [18], 27.7%; in assay [19] it was 34.7%.
